Measurements published in PubChem BioAssay AID793 (The Scripps Research Institute Molecular Screening Center, 2007).
In all, about 140,000 compounds went through this assay and about 1,400 (1%) were called active. The sample holds actives, similar compounds and a random draw of the others, so the mix is not that of the screen. No stated cut-off is given here; in the data, active means inhibition above about 17%; inactive means the rest.

Each compound was assayed against Neuropeptide Y receptor type 2 (Homo sapiens) (UniProt P49146) (assay: NPY-Y2 receptor antagonists, primary screen, cell-based (AID 793;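 further: 0% = vehicle with agonist challenge and 100% = reference antagonist with challenge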)). Settings: NPY-Y2 expressing cells, antagonist mode; at 2.7 µM; active compounds read high.
Neuropeptide Y receptor type 2 (Homo sapiens), sequence (P49146 whole entry, looked up): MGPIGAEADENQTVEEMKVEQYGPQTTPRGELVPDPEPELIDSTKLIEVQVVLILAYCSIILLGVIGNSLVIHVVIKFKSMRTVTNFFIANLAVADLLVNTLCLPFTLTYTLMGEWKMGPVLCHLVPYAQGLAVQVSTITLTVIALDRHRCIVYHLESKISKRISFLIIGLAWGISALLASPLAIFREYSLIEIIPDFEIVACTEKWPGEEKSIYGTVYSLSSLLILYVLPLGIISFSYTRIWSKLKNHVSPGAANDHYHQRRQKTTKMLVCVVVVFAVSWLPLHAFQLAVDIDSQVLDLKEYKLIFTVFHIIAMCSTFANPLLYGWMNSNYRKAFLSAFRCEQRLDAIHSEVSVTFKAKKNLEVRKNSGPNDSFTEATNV
In the case of O=C(/C=C/c1cnc2ccccc2n1)NC1CCCCCC1, the inhibition is reported as 5.1% (inactive). With C=CCNC(=O)CCCOc1cccc(C)c1 the inhibition was 1.38% (inactive). In the case of CC(=O)Oc1ccc2c(C)c(CC(C)O)c(=O)oc2c1 (centres undefined), the inhibition is reported as 2.41% (inactive). For CCCc1[nH]nc2c1C(c1c(C)nn(-c3ccccc3)c1Cl)C(C#N)=C(N)O2 (centres undefined), the inhibition was 0.27% (inactive). For Cc1cc(C(=O)OCC(=O)N2c3ccccc3NC(=O)C2(C)C)c(C)n1-c1ccccc1, the inhibition was 20.1% (active). With c1cncc(-c2nnc3n2C2(CCCCC2)Cc2ccccc2-3)c1 the inhibition was 1.77% (inactive). For Cc1cc(NC(=O)COC(=O)COc2ccc(Cl)cc2C)c([N+](=O)[O-])cc1C, the inhibition was 5.09% (inactive). For Cc1nc2ccccc2cc1C(=O)N/N=C/c1ccc([N+](=O)[O-])cc1, the inhibition was -0.48% (inactive). With COc1ccc(NC(=O)c2ccc(C#CC(C)(C)O)cc2)cc1 the inhibition was -0.31% (inactive). In the case of Cc1cc(C)cc(OCC(=O)Nc2nc3ccc([N+](=O)[O-])cc3s2)c1, the inhibition is reported as 1.9% (inactive). For COc1ccccc1N(C(=O)Cn1nnc2ccccc21)C(C(=O)NCc1ccco1)c1ccc(C)o1 (centres undefined), the inhibition was 26.2% (active). O=C(COC(=O)Cn1cnc2ccccc21)Nc1cccc2c1C(=O)c1ccccc1C2=O was tested, and the inhibition was 4.37% (inactive). CCCc1[nH]nc2c1C(c1ccc(Br)s1)C(C#N)=C(N)O2 (centres undefined) was tested, and the inhibition was 53.5% (active). With COc1ccc(C2CC(=O)Nc3sc(=N)c4c(N)c(C#N)c(N)nc4c32)cc1OC (centres undefined) the inhibition was 86.1% (active). With C=CCSc1nc2c(c(=O)[nH]1)C(C(C)C)C(C#N)=C(N)O2 (centres undefined) the inhibition was 121% (active). In the case of N#Cc1c(NC(=O)CCCN2C(=O)c3ccccc3C2=O)oc(-c2ccccc2)c1-c1ccccc1, the inhibition is reported as 20.4% (active). With CCC1=NN(C(=O)Cc2ccc([N+](=O)[O-])cc2)C(O)(c2ccc(Br)cc2)C1 (centres undefined) the inhibition was 4% (inactive). In the case of COCc1nc2ccccc2n1Cc1ccccc1Br, the inhibition is reported as 4.55% (inactive). Cc1nc(SCc2ccc(F)cc2)c([N+](=O)[O-])[nH]1 was tested, and the inhibition was 6.36% (inactive). For O=C(CCN1C(=O)c2ccccc2C1=O)Nc1ccncc1, the inhibition was 1.5% (inactive). In the case of CN(C)Cc1ccc(F)cc1Sc1cc(Cl)ccc1Cl, the inhibition is reported as 20.2% (active). With CCCOc1ccc(C(=O)C(CCC(CNCC)C(=O)c2ccc(OCCC)cc2)CNCC)cc1 (centres undefined) the inhibition was 30.9% (active). With c1ccc2c(c1)OCC(CNc1ncnc3nc[nH]c13)O2 (centres undefined) the inhibition was -0.22% (inactive). In the case of COc1ccc(-c2noc(COc3ccc(Cl)c(C)c3)n2)cc1, the inhibition is reported as 18.2% (active). For COC(=O)C1NN=C(C(=O)c2ccc(Br)cc2)C1c1cccc(Br)c1 (centres undefined), the inhibition was 0.05% (inactive). With O=C(NC1CCN(Cc2ccccc2)CC1)c1c(F)cccc1F the inhibition was 0.52% (inactive). In the case of Cc1cc(C)nc(-n2ncc3c2CC(c2ccc(C(C)C)cc2)CC3=O)n1 (centres undefined), the inhibition is reported as 24.9% (active). With CC1CCN(C(=O)c2ccc(S(=O)(=O)Cc3cc(F)ccc3F)c([N+](=O)[O-])c2)CC1 the inhibition was -1.09% (inactive). For COc1ccccc1Oc1ccc(N/C=C2/CCCC2=O)cc1, the inhibition was 2.93% (inactive). In the case of CCN(CC)c1ccc(C2C3CCCCC3(O)CCN2CC(=O)Nc2ccccc2)cc1 (centres undefined), the inhibition is reported as 5.72% (inactive). In the case of COc1ccc(-c2nn(-c3ccccc3)cc2C(=O)Nc2nc(CC(C)=O)ns2)cc1, the inhibition is reported as -0.9% (inactive). In the case of CCCC(C)C(=O)OCC(=O)Nc1c(Br)cc(C)cc1Br (centres undefined), the inhibition is reported as 3.68% (inactive). With CCN(CC)S(=O)(=O)c1cccc(-c2n[nH]c(=S)n2/N=C/c2ccc(C(=O)OC)cc2)c1 the inhibition was -0.07% (inactive). For COc1ccc2[nH]c3c(=O)n(Cc4ccco4)cnc3c2c1, the inhibition was 3.41% (inactive). For CC(C)n1c(C(O)c2ccccc2)nc2ccccc21 (centres undefined), the inhibition was 1.4% (inactive). With CCCCNC(=O)c1onc(CSc2cccc(OC)c2)c1C(=O)O the inhibition was 28% (active). In the case of C/C(=N\Nc1ncc(Cl)cc1Cl)c1ccc(S(=O)(=O)NCc2ccco2)cc1, the inhibition is reported as 2.79% (inactive). For COc1ccc(Cn2c(-c3ccc(Cl)cc3)c[n+]3ccccc23)cc1, the inhibition was 1.35% (inactive). For O=C(COC(=O)c1cc([N+](=O)[O-])ccc1NCc1ccccc1)NC1CCCCC1, the inhibition was 5.74% (inactive). For O=C(CC1CCCCC1)Nc1c2c(nn1-c1ccc(F)cc1)CS(=O)(=O)C2, the inhibition was 21.6% (active). With CN1CCN(C(=O)Cn2c(C(F)(F)F)nc3ccccc32)CC1 the inhibition was -1.96% (inactive). For CCOc1ccc(S(=O)(=O)N/N=C(\C)c2ccc(Cl)c(Cl)c2Cl)cc1, the inhibition was 17.4% (active). In the case of CCCn1c(C(O)c2cc(OC)ccc2OC)nc2ccccc21 (centres undefined), the inhibition is reported as 4.69% (inactive). For N=c1n(CCc2ccccc2)c2ccccc2n1Cc1ccccc1F, the inhibition was 23.1% (active). For CCCC(=O)Nc1ccc(Cl)c(NC(=O)c2ccc(Br)o2)c1, the inhibition was -1.21% (inactive). For O=[N+]([O-])c1ccc(N2CCN(c3ccc(O)cc3)CC2)c(Cl)c1, the inhibition was -2.81% (inactive). With CCOc1ccc(C(O)Cc2nc3ccccc3n2C)cc1 (centres undefined) the inhibition was 0.15% (inactive). For Cc1ccccc1NC(=O)c1ccc(COc2ccc3c(C)cc(=O)oc3c2)cc1, the inhibition was 1.18% (inactive). For O=C(Nc1c2c(nn1-c1ccc(F)cc1)CS(=O)C2)C12CC3CC(CC(C3)C1)C2 (centres undefined), the inhibition was 2.38% (inactive). In the case of Cc1nn2c3ccccc3nc2n(C)c1=O, the inhibition is reported as 10.8% (inactive). In the case of CCOC(=O)/C(C#N)=C/c1ccc(N2CCN(Cc3ccccc3)CC2)cc1, the inhibition is reported as 5.28% (inactive). For COc1ccc(S(=O)(=O)NC(C)C)cc1C(=O)NC1CCCCC1, the inhibition was 5.96% (inactive). For COc1cc2c3c(c1)/C(=C1/SC(=S)NC1=O)C(=O)N3C(C)(C)C=C2C, the inhibition was -1.35% (inactive). With Cc1ccc(S(=O)(=O)NCCSc2ccccc2)cc1[N+](=O)[O-] the inhibition was 13.3% (inactive). With Cc1cc(C(=O)OCC(=O)Nc2nnc(C(C)C)s2)c2ccccc2n1 the inhibition was 4.1% (inactive). For Cc1cc(-c2n[nH]c(=S)n2-c2ccc(C)c(C)c2)no1, the inhibition was 3.33% (inactive). CCCc1nc(SCC(=O)Nc2ccccc2OC)c2c(=O)n(C)c(=O)n(C)c2n1 was tested, and the inhibition was 21.6% (active). With COc1ccccc1N1CCN(CC(=O)NC(=O)NCc2ccco2)CC1 the inhibition was 2.56% (inactive). For COc1ccc(C(=O)CSc2nnc(COc3ccccc3)n2Cc2ccco2)cc1, the inhibition was 16.4% (inactive). For N=c1c2c(-c3ccccc3)c(-c3ccccc3)oc2ncn1Cc1ccco1, the inhibition was 20.1% (active). CCNc1ccc(C(=O)OCC(=O)N2c3ccccc3NC(=O)C2(C)C)cc1[N+](=O)[O-] was tested, and the inhibition was 0.27% (inactive). O=C(CN1C(=O)NC2(CCCCC2)C1=O)NCCC1=CCCCC1 was tested, and the inhibition was 0.27% (inactive). Cc1ccc(NC(=O)CN2CCC3(O)CCCCC3C2c2ccc3c(c2)OCO3)c(C)c1 (centres undefined) was tested, and the inhibition was 21.3% (active). With CCOc1cccc(SCc2noc(C(=O)NC(C)C)c2C(=O)O)c1 the inhibition was 6.09% (inactive). In the case of O=C(Nc1cn(-c2ccccc2)nc1-c1ccccc1)c1ccccc1, the inhibition is reported as 9.26% (inactive). With Cc1ccc(NC(=O)CCOc2ccccc2)cc1S(=O)(=O)Nc1ccccc1Cl the inhibition was 0.14% (inactive). With Cc1ccc2[nH]cc(CCNC(=O)c3ccc([N+](=O)[O-])cc3)c2c1 the inhibition was -0.38% (inactive). Cc1cccc(C(=O)Nc2ccccc2N2CCN(c3ccc(F)cc3)CC2)c1 was tested, and the inhibition was 8.99% (inactive). With CC(C)C(c1nnnn1CCc1ccccc1)N1CCN(C(=O)c2ccco2)CC1 (centres undefined) the inhibition was 3.59% (inactive). Cc1cc(SCC(=O)c2ccccc2)nc(SCC(=O)c2ccccc2)n1 was tested, and the inhibition was 13.8% (inactive). With CN(C)CCCO/N=C(\c1ccccc1)c1ccncc1 the inhibition was 0.64% (inactive). With C/C(N)=C(/C#N)C(=O)COC(=O)c1cc(-c2ccc(C)cc2)nc2ccccc12 the inhibition was -0.91% (inactive). In the case of CNC(=S)N/N=C/c1ccc(OCc2ccccc2)c(Br)c1, the inhibition is reported as 6.18% (inactive). For O=S(=O)(Cc1cc(Sc2ccccc2)nc(-c2ccccc2)n1)c1ccccc1, the inhibition was 32.1% (active). With Cc1ccc(CCC(=O)Nc2ncc(Cc3cc(Cl)ccc3Cl)s2)o1 the inhibition was 24.4% (active). CCOc1cc(CNCc2ccccn2)ccc1OCC(=O)NC(C)(C)C was tested, and the inhibition was 2.66% (inactive). CCC(c1nnnn1C1CCCC1)N(Cc1cccs1)Cc1cc2cccc(C)c2[nH]c1=O (centres undefined) was tested, and the inhibition was 18% (active). For O=C(NCCN1CCOCC1)c1cc(Sc2cccc(Cl)c2)nc2ccccc12, the inhibition was 3.17% (inactive). With CCCc1[nH]nc2c1C(C1CC=CCC1)C(C#N)=C(N)O2 (centres undefined) the inhibition was 2.32% (inactive). In the case of COC(=O)c1cc2occc2n1Cc1nc(-c2ccccc2C)oc1C, the inhibition is reported as 11.1% (inactive). With Cc1nccn1CC(=O)N/N=C/c1ccc(O)c(O)c1 the inhibition was 0.1% (inactive). For COc1cc(/C=C/C(=O)O)cc(S(=O)(=O)Nc2ccccc2SC)c1OC, the inhibition was 1.33% (inactive). With CCOn1c(SC(C)C)nc2ccccc2c1=O the inhibition was 7.2% (inactive). In the case of CN(C)S(=O)(=O)c1cc(NC(=O)CN2C(=O)NC3(CCCc4ccccc43)C2=O)ccc1Cl (centres undefined), the inhibition is reported as -4.1% (inactive). For NC(=O)CC[C@@H]1NC(=O)[C@H](CO)NC(=O)c2cc([N+](=O)[O-])cc(I)c2NCC[C@@H](C(N)=O)NC1=O, the inhibition was 0.11% (inactive). For N=c1n(Cc2ccc(Cl)cc2)c2ccccc2n1CC(O)c1ccco1 (centres undefined), the inhibition was 18.4% (active). For Cn1c(=O)c2c(nc(SCC(=O)Nc3ccccc3N3CCCCC3)n2C)n(C)c1=O, the inhibition was 3.41% (inactive). For COCCNC(=O)c1onc(CSc2cccc(C)c2)c1C(=O)O, the inhibition was 5.73% (inactive). For CC(C)CNC(=S)NC(=O)c1ccc(Cl)cc1, the inhibition was 6.88% (inactive). For CSCc1ccc(C(=O)Nc2cc(C)cc(C)c2)cc1, the inhibition was 3.07% (inactive). With CC(C)(C)NC(=O)NC(=O)COC(=O)Cn1c(C(F)(F)F)nc2ccccc21 the inhibition was 6.71% (inactive). C/C(Cc1ccccc1)=N\NC(=O)CNC(=O)c1cccc(Br)c1 was tested, and the inhibition was 2.91% (inactive). With CCN(c1ccc(NC(=O)COC(=O)CCc2nc3ccccc3n2-c2ccccc2)cc1)C(C)C the inhibition was -0.2% (inactive). With O=C(CN1C(=O)NC2(CCCCCC2)C1=O)NCc1cccs1 the inhibition was -3.2% (inactive).
